The values that follow come from PubChem BioAssay AID602340 (Broad Institute, 2012).

About 2,600 (0.79%) of roughly 330,000 compounds were called active. For the sample, actives were picked, then their nearest neighbours and some compounds at random. Values without a mark were called inactive.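 How the source made its calls: active means mean ATP rescue above about 67%, or every replicate alone reaching that limit (limit read from the data, passing the limit was not always enough); inconclusive means no clear call, values can overlap the other calls; inactive means mean under the limit and some replicate under it.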

The assay is described as follows: protection of differentiated C2C12 cells from simvastatin – single point, plate reader, primary screen (AID 602340).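 Further: myotubes were challenged with 10 µM simvastatin during compound exposure.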 As to conditions: C2C12 myotubes + simvastatin, ATP luminescence, 48 h; at 7.49 µM; stronger effect = higher value; scaled: DMSO 0, geranylgeraniol control 100.
Take `CC1(C(=O)O)CCCN(C(=O)/C=C/c2ccccc2)C1` (configuration not stated): the rescue of ATP level was 2.47%.

For `C[C@H]1CN([C@@H](C)CO)C(=O)c2cc(C#CC3CCCCC3)cnc2O[C@@H]1CN(C)C(=O)Cc1ccccn1`, the rescue of ATP level is 16.9%.

On to `CCCN1[C@@H]2c3ccc(-c4ccccc4OC)c(=O)n3C[C@H]1[C@H](CO)[C@H]2C(=O)NCc1ccccn1`, for which the rescue of ATP level was -9.62%.

For the compound `CC1(C)Cc2cccc(OCC(=O)NCc3ccccc3)c2O1`, the rescue of ATP level was 1.33%.

As for `C[C@@H]1CN([C@H](C)CO)C(=O)c2cccc(NC(=O)Nc3cccc4ccccc34)c2O[C@@H]1CN(C)C(=O)Nc1ccc(F)cc1`, the rescue of ATP level was 98.6% (active).

`Cn1c(SCC(=O)Nc2ccc(Cl)cc2)nc(O)cc1=O`: the rescue of ATP level is 21.6%.

For `CC=Cc1ccc2n(c1=O)C[C@@H]1[C@@H](CO)[C@H](C(=O)N3CCc4ccccc4C3)N(C(=O)C3CCC3)[C@H]21` (mixture of isomers), the rescue of ATP level is 17.5%.

Take `C[C@@H]1CN([C@@H](C)CO)C(=O)c2cc(C#CCN(C)C)cnc2O[C@H]1CN(C)S(=O)(=O)c1cn(C)cn1`: the rescue of ATP level is -11.7%.

For the compound `CC(C)NC(=O)Nc1ccc2c(c1)C(=O)N([C@@H](C)CO)C[C@@H](C)[C@H](CN(C)Cc1ccc(C(=O)O)cc1)O2`, the rescue of ATP level is 6.31%.

`COc1cc(/C=N\NC(=O)CNC(=O)c2cccc([N+](=O)[O-])c2)ccc1O`: the rescue of ATP level is 110% (active).

In the case of `CO[C@@H]1CN(C)C(=O)c2ccc(NC(=O)C3CC3)cc2OC[C@@H](C)N(Cc2ccncc2)C[C@@H]1C`, the rescue of ATP level is 6.35%.

On to `Cc1ccc(C(=O)NC23CC4CC(CC(C4)C2)C3)c(Cl)c1`, for which the rescue of ATP level was -14.4%.

As to `COc1ccccc1C(=O)NC(=S)Nc1ccccc1N1CCCCC1`, the rescue of ATP level was 0.351%.

As for `Cc1cc(C(=O)OCC(=O)c2c(N)n(C)c(=O)n(C)c2=O)c(C)o1`, the rescue of ATP level is 148% (active).

In the case of `C[C@@H]1CN([C@@H](C)CO)C(=O)Cc2cc(NS(=O)(=O)c3ccc(Cl)cc3)ccc2O[C@H]1CN(C)Cc1ccc(C(F)(F)F)cc1`, the rescue of ATP level was 96.2% (active).

As to `COc1cc(/C=N/NC(=O)CNC(=O)c2ccncc2)ccc1OC(C)=O`, the rescue of ATP level was -8.66%.

On to `CCOC(=O)C1CCN(C(=O)COc2cccc3ccccc23)CC1`, for which the rescue of ATP level was -0.757%.

Consider `CCN1CCN(CCCCOc2ccccc2F)CC1`, for which the rescue of ATP level is 12.7%.

As for `C[C@H]1CN([C@@H](C)CO)C(=O)Cc2cc(NC(=O)CCCCCC(=O)Nc3ccccc3N)ccc2O[C@@H]1CN(C)Cc1ccncc1`, the rescue of ATP level was 20.5%.

On to `COc1ccc(OC)c(-c2csc(-c3cccs3)n2)c1`, for which the rescue of ATP level is -1.11%.

For the compound `O=C(Nc1ccccc1F)N[C@@H]1CC[C@H](CCNC(=O)C2CC2)O[C@@H]1CO`, the rescue of ATP level was 3.31%.

Consider `CCCNC(=O)Nc1ccc2c(c1)C(=O)N(C)C[C@@H](OC)[C@@H](C)CN(C)[C@@H](C)CO2`, for which the rescue of ATP level was 0.886%.

Take `CCC1(CC)NC(=O)N(CC(=O)OCC(=O)NC(=O)c2ccccc2)C1=O`: the rescue of ATP level is -1.1%.

On to `C/C=C/c1ccc([C@@H]2[C@@H](CO)N(C(=O)CC)[C@H]2CN(C)C(=O)C2CC2)cc1`, for which the rescue of ATP level is 7.07%.

With `COC(=O)Nc1ccc(S(=O)(=O)Nc2cc(OC)nc(OC)n2)cc1`, the rescue of ATP level is -0.957%.

Consider `COc1ccc(C2(c3ccc(OC)cc3)NC(=O)N(CC(=O)Nc3cc(C)on3)C2=O)cc1`, for which the rescue of ATP level was -1.37%.

Consider `CO[C@@H]1CC[C@@H]2CCOc3ccc(C#N)cc3C(=O)N(C)[C@H](C)C(=O)N(C)C[C@@H]1O2`, for which the rescue of ATP level is 4.94%.

With `CNC(=O)C[C@H]1CC[C@@H]2[C@H](COc3ccc(NC(=O)C(C)C)cc3C(=O)N2C)O1`, the rescue of ATP level is 5.79%.

As for `CCCNC(=O)C[C@H]1CC[C@@H]2[C@H](COC[C@H](O)CN2CC2CCCCC2)O1`, the rescue of ATP level was -0.493%.

Take `CCCS(=O)(=O)N1CCCC(C(=O)NCc2ccco2)C1` (configuration not stated): the rescue of ATP level was -3.35%.

With `CNC(=O)C[C@@H]1CC[C@@H]2[C@@H](COc3ccc(NC(=O)Nc4ccccc4OC)cc3C(=O)N2C)O1`, the rescue of ATP level was 10.7%.

On to `CN1C(=O)c2cc(NS(=O)(=O)c3ccc(F)cc3)ccc2OC[C@@H]2O[C@@H](CC(=O)O)CC[C@H]21`, for which the rescue of ATP level was 1.01%.

On to `CC(C)NC(=O)N(C)C[C@@H]1Oc2ccc(N(C)C)cc2C(=O)N([C@@H](C)CO)C[C@H]1C`, for which the rescue of ATP level was -49%.

On to `CCCNC(=O)N[C@@H]1C=C[C@H](CC(=O)NC2CCC2)O[C@H]1CO`, for which the rescue of ATP level was 1.32%.

For `COCCn1c(CN2CCC(Cc3ccccc3)CC2)nc2c1c(=O)n(C)c(=O)n2C`, the rescue of ATP level is 70.9% (active).

For the compound `CCOC(=O)c1c(-c2ccccc2)oc2ccc(OCC(N)=O)cc12`, the rescue of ATP level is -0.453%.

On to `C[C@H]1CN([C@@H](C)CO)C(=O)Cc2cc(NS(=O)(=O)c3ccc(F)cc3)ccc2O[C@H]1CN(C)Cc1ccc(C(F)(F)F)cc1`, for which the rescue of ATP level is 15.6%.

With `COCCOCCn1cnc2ccccc21`, the rescue of ATP level is 14.6%.

Turning to `CC=Cc1ccc2n(c1=O)C[C@@H]1[C@@H](CO)[C@H](C(=O)NCC(F)(F)F)N(CCc3ccccc3)[C@H]21` (mixture of isomers), the rescue of ATP level is -10.8%.

In the case of `CCC(CC)c1nnc(NC(=O)C2CCN(C(=O)c3ccco3)CC2)s1`, the rescue of ATP level is -3.16%.

Consider `Cc1cccc(C)c1N1CCN(S(=O)(=O)N2CCCCC2)CC1`, for which the rescue of ATP level was -15%.

Take `CCC(=O)N[C@H]1CC[C@H](CCn2cc(-c3cccc(OC)c3)nn2)O[C@H]1CO`: the rescue of ATP level is -2.48%.

As for `CCOc1ccc(Nc2nc(Cc3nnc(SCC(=O)NC4CCCC4)n3C)cs2)cc1`, the rescue of ATP level was 33.9%.

Take `COCC#Cc1ccc2c(c1)O[C@H](CN(C)Cc1ccc3c(c1)OCO3)[C@H](C)CN([C@H](C)CO)S2(=O)=O`: the rescue of ATP level was 15.6%.

As to `O=C(C[C@@H]1CC[C@@H]2[C@H](COC[C@@H](O)CN2S(=O)(=O)c2cccc(Cl)c2)O1)N1CCOCC1`, the rescue of ATP level is -7.32%.

Take `COC(=O)c1cnn2c(C(F)(F)F)cc(-c3ccco3)nc12`: the rescue of ATP level was 0.418%.

On to `CC(=O)c1ccc(NC(=O)c2cc(-c3cccs3)on2)cc1`, for which the rescue of ATP level is -12.8%.

Turning to `CCc1ccc(N2CC(C(=O)NC3=NCCS3)CC2=O)cc1` (configuration not stated), the rescue of ATP level is 109% (active).

As for `C[C@@H]1CN([C@@H](C)CO)C(=O)Cc2cc(NS(=O)(=O)c3ccc(Cl)cc3)ccc2O[C@H]1CN(C)C(=O)Nc1cccc2ccccc12`, the rescue of ATP level was 25%.

For `COc1ccc(-n2nnnc2CNC(=O)c2ccc3ccccc3c2)cc1`, the rescue of ATP level is -15.7%.

As for `CC(C)Cn1c(SCC(=O)Nc2ccc(Cl)cc2F)nc(O)cc1=O`, the rescue of ATP level is 95.3% (active).

As for `O=C(Nc1ccccc1[N+](=O)[O-])C1C(c2ccccc2)=C1c1ccccc1`, the rescue of ATP level was 2.4%.

Regarding `COc1ccc(C2CC(=O)Nc3sc(=N)c4c(N)c(C#N)c(N)nc4c32)cc1OC` (configuration not stated), the rescue of ATP level was -2.72%.

In the case of `C[C@@H]1CN([C@H](C)CO)C(=O)c2cc(-c3ccc(C(=O)N(C)C)cc3)cnc2O[C@H]1CN(C)C(=O)C1CC1`, the rescue of ATP level was 5.72%.

In the case of `C[C@@H]1CCCCO[C@H](CN(C)C(=O)Nc2cccc3ccccc23)[C@@H](C)CN([C@H](C)CO)C(=O)c2cc(NS(=O)(=O)c3cccs3)ccc2O1`, the rescue of ATP level is -12.1%.

On to `CCOc1ccc(-c2nc(C)sc2CC(=O)O)cc1`, for which the rescue of ATP level was 87.4% (active).

In the case of `O=C(C[C@H]1C[C@@H]2c3cc(NC(=O)CC4CC4)ccc3O[C@@H]2[C@H](CO)O1)NCc1cccnc1`, the rescue of ATP level is -11%.

With `COCCn1c(CN(Cc2ccccc2)Cc2ccccc2)nc2c1c(=O)n(C)c(=O)n2C`, the rescue of ATP level was 30.5%.

`C[C@@H]1CCCCO[C@@H](CN(C)S(C)(=O)=O)[C@H](C)CN([C@@H](C)CO)C(=O)c2cc(NS(=O)(=O)c3ccc(F)cc3)ccc2O1`: the rescue of ATP level is 132% (active).

`C[C@@H]1CN([C@@H](C)CO)C(=O)c2cccc(NS(=O)(=O)c3cn(C)cn3)c2O[C@@H]1CN(C)Cc1ccc(Cl)c(Cl)c1`: the rescue of ATP level is -13.1%.

For `CCCNC(=O)C[C@H]1CC[C@H]2[C@@H](COC[C@H](O)CN2C(=O)Nc2c(C)noc2C)O1`, the rescue of ATP level is 5.16%.

Consider `CCn1nnnc1SCC(=O)Nc1ccc(N(C)C)cc1`, for which the rescue of ATP level is -19%.

On to `C[C@H]1CN([C@@H](C)CO)C(=O)c2cc(C#CC3CCCC3)cnc2O[C@H]1CN(C)C(=O)c1ccncc1`, for which the rescue of ATP level was -53.3%.

On to `Cn1c(=O)n(C)c2cc(/C=N/NC(=O)c3cccc(Br)c3)ccc21`, for which the rescue of ATP level was 70.7% (active).

`CCOc1ccc(Nc2nc(Cc3nnc(SCC(=O)c4ccc(C)cc4)o3)cs2)cc1`: the rescue of ATP level was 76.7% (active).

Regarding `CCOC(=O)c1cc2sccc2n1Cc1ccc(C#N)cc1`, the rescue of ATP level was 29.8%.

Turning to `COc1ccc(NC(=O)N(C)C[C@@H]2Oc3c(NC(=O)Nc4cccc5ccccc45)cccc3C(=O)N([C@@H](C)CO)C[C@H]2C)cc1`, the rescue of ATP level is 15.2%.

Regarding `CCNC(=O)C[C@@H]1C=C[C@@H](NC(=O)C2CCOCC2)[C@@H](CO)O1`, the rescue of ATP level is -1.82%.

Consider `N#Cc1ncc(C(F)(F)F)cc1Oc1cccnc1`, for which the rescue of ATP level is -4.63%.

Turning to `COc1ccc(C(=O)NC(=S)Nc2ccccc2N2CCN(S(C)(=O)=O)CC2)cc1OC`, the rescue of ATP level is 103% (active).

For `CCCN(C)C[C@@H]1Oc2ncc(C#CC3CC3)cc2C(=O)N([C@H](C)CO)C[C@H]1C`, the rescue of ATP level was 8.64%.

As to `O=C(Nc1cc(C(F)(F)F)ccc1Cl)c1cc2nc3c(c(C(F)(F)F)n2n1)CCCC3`, the rescue of ATP level is -15%.

Consider `Cc1ccc(C2=CSC3=NS(=O)(=O)CCN23)cc1C`, for which the rescue of ATP level is 1.19%.

Consider `O=C(NCc1nnnn1-c1ccc(Cl)cc1)c1ccc([N+](=O)[O-])o1`, for which the rescue of ATP level was 89% (active).

For `Cc1cc(=O)n2c3c(cccc13)CCC2`, the rescue of ATP level is 0.243%.

As to `COc1ccc(S(=O)(=O)Nc2cccc3c2O[C@@H](CN(C)C(=O)Nc2ccccc2)[C@@H](C)CN([C@H](C)CO)C3=O)cc1`, the rescue of ATP level is -38.3%.

Take `NC(=O)Nc1ccc(C(=O)OCC(=O)NC2CCCc3ccccc32)cc1` (configuration not stated): the rescue of ATP level was -1.62%.
